Laboratory results: PubChem BioAssay (NCATS)
Inconclusive results are not listed. Calls of active or inactive are those of the source. Calls follow the shape of the dose curve; as a rule, active = well fitted curve in the direction sought with a large enough effect; inconclusive = small, poorly fitted or top-dose-only effect, or another doubt; inactive = no such curve, though single readings can be large; an effect the other way counts as inactive or inconclusive.

Assays:
[1] = target: Glutathione peroxidase 1 (Homo sapiens) (UniProt P07203); experiment: Primary qHTS Assay for Inhibitors of Recombinant Selenoprotein Glutathione Peroxidase 1 (GPX1) (AID 1845191); also: nearly all actives have a fitted effect of over 65% in size; as to activity, negative = inhibition: % is scaled to controls: 0 for no effect and ±100 for the full control effect
Outline: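 NADPH consumption tracked by fluorescence at 340/450 nm between t=0 and t=15 min, room temperature. Final mix: 10 nM GPX1, 100 nM glutathione reductase, 1 mM GSH, 0.5 mM NADPH, 0.5 mM cumene hydroperoxide, 0.01% BSA; 30 min compound–enzyme preincubation.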

[2] = target: Phospholipid hydroperoxide glutathione peroxidase GPX4 (Homo sapiens) (UniProt P36969); experiment: Primary qHTS Assay for Inhibitors of Recombinant Selenoprotein Glutathione Peroxidase 4 (GPX4) (AID 1845192); also: nearly all actives have a fitted effect of over 65% in size; as to activity change, negative = inhibition: series mostly up to about 50 µM; % is scaled to controls: 0 for no effect and ±100 for the full control effect
Outline: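 NADPH consumption followed by fluorescence at 340/450 nm, t=0 and after 15 min at room temperature. Reaction started with cumene hydroperoxide (0.5 mM final) after 30 min compound–GPX4 preincubation; final 200 nM GPX4, 100 nM GR, 1 mM GSH, 0.5 mM NADPH.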

[3] = target: Luciferin 4-monooxygenase (Photinus pyralis) (UniProt P08659); experiment: Primary firefly luciferase (FLuc) qHTS assay for identification of artifact compounds. (AID 1845220); also: nearly all actives have a fitted effect of over 60% in size;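 as to activity change, negative = inhibition: series mostly up to about 54 µM; plate controls were DMSO vehicle for no effect and no enzyme for full effect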
Outline: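 Cell-free, 1536-well qHTS. Buffer pH 7.6 with 0.01% Tween-20 and 0.05% BSA; 10 uM D-luciferin, 10 uM ATP; 10 nM P. pyralis luciferase; luminescence after 5 min.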

[4] = Primary fluorescence-based thiol-reactive (MSTI) qHTS assay for identification of artifact compounds. (AID 1845221);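 also: series mostly up to about 54 µM; thiol-reactive compounds lower the probe fluorescence signal; nearly all actives have a fitted effect of over 65% in size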
Outline: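 A multi-concentration qHTS design tested compounds against 4 uM MSTI, pH 7.4 phosphate-buffered saline. Plates were protected from light for 1 h at room temperature before imaging fluorescence.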

[5] = test system: Nanoluciferase (engineered Oplophorus gracilirostris luciferase); experiment: Primary Nanoluciferase (NLuc) qHTS assay for identification of artifact compounds. (AID 1845222);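 also: series mostly up to about 54 µM; 0% = DMSO and -100% = no enzyme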
Outline: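 Compounds are pinned into diluted (1:55) conditioned medium of NLuc-expressing S16 cells and held 15 min at room temperature protected from light. Nano-Glo substrate follows, and luminescence is read 5 min later.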

Phospholipid hydroperoxide glutathione peroxidase GPX4 (Homo sapiens), sequence (P36969 whole entry, looked up): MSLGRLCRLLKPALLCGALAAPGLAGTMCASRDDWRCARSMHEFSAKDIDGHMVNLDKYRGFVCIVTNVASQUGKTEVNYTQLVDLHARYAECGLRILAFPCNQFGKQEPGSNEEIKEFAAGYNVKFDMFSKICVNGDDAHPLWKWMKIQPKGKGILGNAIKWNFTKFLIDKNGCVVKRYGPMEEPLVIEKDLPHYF
Glutathione peroxidase 1 (Homo sapiens), sequence (P07203 whole entry, looked up): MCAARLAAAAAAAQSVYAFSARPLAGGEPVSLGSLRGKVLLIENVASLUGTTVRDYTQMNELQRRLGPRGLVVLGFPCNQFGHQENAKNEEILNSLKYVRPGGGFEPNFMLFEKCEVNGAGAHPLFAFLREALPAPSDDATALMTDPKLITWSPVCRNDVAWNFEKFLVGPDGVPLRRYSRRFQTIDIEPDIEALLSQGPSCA

O=C(OCC12OC1C=CC(OC(=O)c1ccccc1)C2O)c1ccccc1 (stereo not given)
inactive: Potency [1] | Potency [2] | Potency [3] | Potency [4] | Potency [5]

CC1OC(OC2C(CO)OC(OCC3OC(OC(=O)C45CCC(C)(C)CC4C4=CCC6C7(C)CCC(OC8OC(C(=O)O)C(O)C(OC9OC(CO)C(O)C(O)C9O)C8O)C(C)(C)C7CCC6(C)C4(C)CC5)C(O)C(O)C3O)C(O)C2O)C(O)C(O)C1O (stereo not given)
inactive: activity, negative = inhibition [1] -12.7% [at 9.52 µM] | activity change, negative = inhibition [2] -11.9% [at 9.73 µM] | activity change, negative = inhibition [3] -1.13% [at 11.6 µM] | activity change, negative = thiol reactive [4] 336% [at 11.5 µM] | activity, negative = inhibition [5] 0% [at 11.6 µM]

CC12CCC3c4ccc(O)cc4CCC3C1CCC2OC1OC(C(=O)O)C(O)C(O)C1O (stereo not given)
inactive: Potency [1] | Potency [2] | Potency [3] | Potency [4] | Potency [5]

CC(=O)O[C@H]1CC[C@@]2(CI)C(=CC[C@@H]3[C@@H]2CC[C@]2(C)[C@@H]([C@H](C)CCCC(C)C)CC[C@@H]32)C1
inactive: activity, negative = inhibition [1] 1.81% [at 9.52 µM] | activity change, negative = inhibition [2] 1.73% [at 9.73 µM] | activity change, negative = inhibition [3] 3.6% [at 11.6 µM] | activity change, negative = thiol reactive [4] -0.863% [at 11.5 µM] | activity, negative = inhibition [5] -1.76% [at 11.6 µM]

CC1(C)C[C@H]2C3=CCC4[C@@]5(C)CC[C@H](O[C@H]6O[C@H](C(=O)O)[C@@H](O)[C@H](O)[C@H]6O[C@H]6O[C@H](CO)[C@@H](O)[C@H](O)[C@H]6O[C@@H]6O[C@H](CO)[C@@H](O)[C@H](O)[C@H]6O)[C@](C)(CO)C5CC[C@@]4(C)[C@]3(C)CC[C@@]2(C)[C@H](O[C@@H]2OC[C@H](O)[C@H](OC3O[C@H](CO)[C@@H](O)[C@H](O)[C@H]3O)[C@H]2O)[C@@H]1O (stereo not given in full)
inactive: activity, negative = inhibition [1] 0.367% [at 9.52 µM] | outcome [2] inactive [at 9.73 µM] | outcome [3] inactive [at 11.6 µM] | activity change, negative = thiol reactive [4] 48.1% [at 11.5 µM] | activity, negative = inhibition [5] 4.18% [at 11.6 µM]

C[C@]1(OC(=O)/C=C/c2ccccc2)C[C@H](O)[C@]2(O)C=CO[C@@H](O[C@@H]3O[C@H](CO)[C@@H](O)[C@H](O)[C@H]3O)C12 (stereo not given in full)
inactive: Potency [1] | Potency [2] | Potency [3] | Potency [4] | Potency [5]

CC(=O)OC1C=C(C(=O)O)C2(CO)CCC(C)C(C)(CCc3ccoc3)C2C1 (stereo not given)
inactive: Potency [1] | Potency [2] | Potency [3] | Potency [4] | Potency [5]

COc1c(C)c2c(c(O)c1C/C=C(\C)CC/C=C(\C)CCC(=O)O)C(=O)OC2
inactive: Potency [1] | Potency [2] | Potency [3] | Potency [4] | Potency [5]

CNC(=O)O[C@H]1COc2ccc(N3CCN(C4COC4)CC3)cc2[C@@H]1NC(=O)c1ccc(F)cc1
inactive: Potency [1] | Potency [2] | Potency [3] | Potency [4] | Potency [5]

C[C@@H]1CC[C@]2(C)C3(C)CC[C@@]2(OC3=O)[C@@]12C[C@H](c1ccoc1)OC2=O
inactive: Potency [1] | Potency [2] | Potency [3] | Potency [4] | Potency [5]
